Rows were chosen to be rich in hits. Some 19% of all compounds tested hit in one or more screens of this group.
TDP1 cell noCPT: qHTS for Inhibitors of human tyrosyl-DNA phosphodiesterase 1 (TDP1): qHTS in cells in absence of CPT. DT40 Tdp1-/- hTDP1 cells, no CPT, ATP luminescence, 48 h. Potency, µM (highest dose often 46.2 µM), for the others: top-dose activity change, negative = growth inhibition, hits mostly inhibitors. 420,000 tested, 15% active; further: nearly all actives have a fitted effect of over 55% in size
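Camptothecin absent (DMSO only). Human TDP1-complemented DT40 knockout cells, 400 cells/well, 37 °C for minimum 48 hr; ATP measured via CellTiter-Glo, 30 min dark incubation, luminescence.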
KB-V1 cytotox: kills drug-selected multidrug resistant KB-V1 cells; KB-V1 MDR cells viability, CellTiter-Glo, 72 h; Potency, µM (doses to about 46.1 µM), most hits filed as cytotoxic; 400,000 tested, 3.4% active; further: nearly all actives have a fitted effect of over 60% in size
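KB-V1 MDR subline cells in DMEM (phenol-red free, 10% FBS) exposed to compounds in qHTS concentration series for 72 h at 37 degrees C. Viability read by CellTiter-Glo luminescence; concentration-effect curves fitted after normalization and correction.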
HT1080NT lethal: kills 2HG-producing HT-1080-NT fibrosarcoma cells; HT-1080-NT fibrosarcoma viability, CellTiter-Glo ATP luminescence, 48 h; Potency, µM (series often up to 46.1 µM), for inactives: at the top dose activity, negative = less viability, hits mostly cytotoxic; 360,000 tested, 1.6% active;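 further: NT is the 2HG producing partner of a matched IDH1 knockdown line; 0% = DMSO-treated cells and -100% = media-only wells without cells; nearly all actives have a fitted effect of over 55% in size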
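Luminescent CellTiter-Glo readout after 48 hours of compound exposure at 37 degrees C defined viability of HT-1080-NT cells. Activity was normalized to DMSO wells and cell-free media wells; concentration-response curves were fitted and assigned curve classes.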
KB-3-1 cytotox: KB-3-1 parental cell cytotoxicity. KB-3-1 viability, CellTiter-Glo ATP luminescence, 72 h. 400,000 tested, 1.4% active. Potency, µM (top dose mostly 46.1 µM), hits mostly cytotoxic; further: nearly all actives have a fitted effect of over 60% in size
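Multi-concentration cytotoxicity screen in KB-3-1 cells grown in DMEM lacking phenol red with 10% FBS. After 72 h at 37 °C with compound, ATP-dependent luminescence was recorded.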
HT1080 IDH1KD tx: HT-1080 IDH1 knockdown cell toxicity (counter line). HT-1080 IDH1 knockdown viability, ATP luminescence, 48 h. Potency, µM (titrated, usually from 46.1 µM), for the others: top-dose activity, negative = toxicity, usual class: cytotoxic. 360,000 tested, 2% active. AID 686971;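 further: 0% = DMSO wells and -100% = cell-free medium wells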
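Assay cells: HT-1080 with IDH1 knockdown, 750 per well, RPMI/5% FBS. Exposure: 48 h at 37 °C following 2 h pre-incubation. Read: CellTiter-Glo luminescence; fitted concentration-response, curve class assigned.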
TDP1 cell CPT: growth inhibition of DT40 Tdp1-/-;hTDP1 cells with camptothecin (screen for TDP1 inhibitors); chicken DT40 Tdp1-/-;hTDP1 cells + 20 nM CPT, ATP luminescence, 48 h; Potency, µM (titrated, usually from 46.2 µM), without a hit: top-dose activity change, negative = growth inhibition, most hits filed as inhibitors; 420,000 tested, 12% active; AID 686979; further: nearly all actives have a fitted effect of over 55% in size
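Cell growth measured by CellTiter-Glo luminescence after a minimum 48 h, 37 C compound exposure with 20 nM CPT in Tdp1-knockout DT40 cells stably expressing hTDP1, seeded 400/well; qHTS titration format.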
Active calls of the source: *. The call rests on the fitted dose curve; in most records, active means well fitted curve in the direction sought with a large enough effect; inconclusive means small, poorly fitted or top-dose-only effect, or another doubt; inactive means no such curve, though single readings can be large; an effect the other way counts as inactive or inconclusive. Unless noted, on the % scale 0 is the no-effect control and ±100 the full control effect; potency means the concentration at half of the fitted maximal effect.

Screening C=CCn1c(SCC#N)nnc1-c1ccc2ncccc2c1 returned TDP1 cell noCPT 2%, KB-V1 cytotox inactive, HT1080NT lethal 27%, KB-3-1 cytotox inactive, HT1080 IDH1KD tx 14% and TDP1 cell CPT 4%.
For Cc1ccc(C(=O)NCCSCc2ccccc2)cc1[N+](=O)[O-] the results were TDP1 cell noCPT inconclusive, KB-V1 cytotox 21µM*, HT1080NT lethal 4%, KB-3-1 cytotox inactive, HT1080 IDH1KD tx 25% and TDP1 cell CPT inconclusive.
`COc1cc2[nH]c(=O)n(CCC(=O)N3CCN(Cc4ccccc4)CC3)c(=O)c2cc1OC` gave TDP1 cell noCPT inconclusive, KB-V1 cytotox inactive, HT1080NT lethal 14%, KB-3-1 cytotox inactive, HT1080 IDH1KD tx 10% and TDP1 cell CPT -6%.
`CC1CCN(CCCCOc2ccc([N+](=O)[O-])cc2)CC1` gave TDP1 cell noCPT -22%, KB-V1 cytotox inactive, HT1080NT lethal 0%, KB-3-1 cytotox inactive, HT1080 IDH1KD tx 9% and TDP1 cell CPT 16%.
For COc1ccc(OC)c2sc(N3CCN(C(=O)c4ccco4)CC3)nc12 the results were TDP1 cell noCPT -20%, KB-V1 cytotox inactive, KB-3-1 cytotox inactive and TDP1 cell CPT -2%.
For COc1ccc([C@H]2[C@@H]3C=CCC[C@@]3(C)C(=O)N2Cc2ccccc2)cc1Cl the results were TDP1 cell noCPT 21µM*, KB-V1 cytotox inactive, HT1080NT lethal -21%, KB-3-1 cytotox inactive, HT1080 IDH1KD tx -17% and TDP1 cell CPT inconclusive.
For COc1cccc(/C=N\NC(C)=O)c1OC/C=C/c1ccccc1 the results were TDP1 cell noCPT inconclusive, KB-V1 cytotox inconclusive, HT1080NT lethal -7%, KB-3-1 cytotox inconclusive, HT1080 IDH1KD tx -20% and TDP1 cell CPT inconclusive.
COc1ccc(OC)c(N=c2ssnc2Cl)c1 was read as TDP1 cell noCPT 12µM*, KB-V1 cytotox inactive, HT1080NT lethal -6%, KB-3-1 cytotox inactive, HT1080 IDH1KD tx -2% and TDP1 cell CPT 12µM*.
Screening COC(=O)[C@]12CCCCC=C1N(CCC1=CCCCC1)C(=O)[C@H](CC(=O)NCc1ccc(C)o1)C2 returned TDP1 cell noCPT inconclusive, KB-V1 cytotox inactive, HT1080NT lethal -22%, KB-3-1 cytotox inactive, HT1080 IDH1KD tx inconclusive and TDP1 cell CPT inconclusive.
`CCCCC(=O)OC1=C(C(C)=O)N(Cc2ccccc2)S(=O)(=O)c2ccccc21` gave TDP1 cell noCPT inconclusive, KB-V1 cytotox inactive, KB-3-1 cytotox inactive and TDP1 cell CPT inconclusive.
Screening Fc1cccc(NC(=S)Nc2cccnc2)c1 returned TDP1 cell noCPT inconclusive, KB-V1 cytotox inactive, HT1080NT lethal 7%, KB-3-1 cytotox inactive, HT1080 IDH1KD tx -1% and TDP1 cell CPT -17%.
`Cn1cnc(Sc2ncnc3nc[nH]c23)c1[N+](=O)[O-]` gave TDP1 cell noCPT 2%, KB-V1 cytotox inconclusive, HT1080NT lethal inconclusive, KB-3-1 cytotox inconclusive, HT1080 IDH1KD tx 18µM* and TDP1 cell CPT -3%.
Screening COc1ccc(CNCCC(c2ccc(OC)cc2)c2ccccc2OC)cc1 (configuration not stated) returned TDP1 cell noCPT 6.5µM*, KB-V1 cytotox inconclusive, HT1080NT lethal 15µM*, KB-3-1 cytotox inconclusive, HT1080 IDH1KD tx 21µM* and TDP1 cell CPT 18µM*.
`CC1(CCc2ccccc2)NC(=O)N(CC(=O)Nc2c(F)cccc2F)C1=O` (configuration not stated) gave TDP1 cell noCPT 21%, KB-V1 cytotox inconclusive, HT1080NT lethal 0%, KB-3-1 cytotox inconclusive, HT1080 IDH1KD tx 1% and TDP1 cell CPT -4%.
`COC(=O)c1cccc(NC(=O)c2ccc3c(c2)C(=O)N(C(C)(C)C)C3=O)c1` gave TDP1 cell noCPT inconclusive, KB-V1 cytotox inactive, HT1080NT lethal -4%, KB-3-1 cytotox inactive, HT1080 IDH1KD tx -1% and TDP1 cell CPT -5%.
Cc1ccc(-c2cc3ccccc3nc2N)cc1 was read as TDP1 cell noCPT 26µM*, KB-V1 cytotox inconclusive, HT1080NT lethal inconclusive, KB-3-1 cytotox inactive, HT1080 IDH1KD tx 3% and TDP1 cell CPT 16µM*.
CC(C)c1ccc(NC(=O)C2CCCN(S(=O)(=O)c3ccc4[nH]c(=O)ccc4c3)C2)cc1 (configuration not stated) was read as TDP1 cell noCPT -24% and TDP1 cell CPT 12µM*.
Screening COC(=O)c1ccccc1NC(=O)CSc1nc2ccccc2c(=O)[nH]1 returned TDP1 cell noCPT -17%, KB-V1 cytotox inactive, HT1080NT lethal -5%, KB-3-1 cytotox inactive, HT1080 IDH1KD tx -18% and TDP1 cell CPT inconclusive.
For CCOC(=O)c1[nH]cnc1N=Nc1c(O)ccc2ccccc12 the results were TDP1 cell noCPT 5.8µM*, KB-V1 cytotox inconclusive, HT1080NT lethal 5.8µM*, KB-3-1 cytotox inactive, HT1080 IDH1KD tx 6.5µM* and TDP1 cell CPT 5.2µM*.
`Cc1ccc(-c2csc(NC(=O)CSc3nc4ccccc4[nH]3)n2)cc1` gave TDP1 cell noCPT 23µM*, KB-V1 cytotox inactive, HT1080NT lethal 0%, KB-3-1 cytotox inactive, HT1080 IDH1KD tx -21% and TDP1 cell CPT 21µM*.
For CCOc1ccc2nc(N(CCCN(C)C)C(=O)c3ccc4c(c3)CCCC4)sc2c1 the results were TDP1 cell noCPT inconclusive, KB-V1 cytotox inactive, HT1080NT lethal 18µM*, KB-3-1 cytotox 21µM*, HT1080 IDH1KD tx inconclusive and TDP1 cell CPT inconclusive.
For Cc1ccc(NC(=O)c2ccc(OCC3CCCO3)cc2)cc1 (configuration not stated) the results were TDP1 cell noCPT inconclusive, KB-V1 cytotox 21µM*, HT1080NT lethal 2%, KB-3-1 cytotox inactive, HT1080 IDH1KD tx 7% and TDP1 cell CPT inconclusive.
CCC(=O)N1CCc2cc(Br)cc(S(=O)(=O)CCC(=O)Nc3ccccc3C)c21 was read as TDP1 cell noCPT -21%, KB-V1 cytotox inactive, KB-3-1 cytotox inactive and TDP1 cell CPT -15%.
`Cc1c(NC(=O)c2ccc(OC(C)C)cc2)cccc1-c1nc2ncccc2o1` gave TDP1 cell noCPT inconclusive, KB-V1 cytotox inactive, KB-3-1 cytotox inactive and TDP1 cell CPT inconclusive.
CC[n+]1c(C)sc2cc(OC)ccc21 was read as TDP1 cell noCPT 2.9µM*, KB-V1 cytotox inactive, HT1080NT lethal -6%, KB-3-1 cytotox inactive, HT1080 IDH1KD tx -10% and TDP1 cell CPT 2.6µM*.
For CC(C)(C)OC(=O)NCCCC[C@H](NC(=O)c1nc[nH]c1C(=O)N[C@@H](CCCCNC(=O)OC(C)(C)C)C(=O)OC(C)(C)C)C(=O)OC(C)(C)C the results were TDP1 cell noCPT 23µM*, KB-V1 cytotox inactive, HT1080NT lethal 2%, KB-3-1 cytotox inactive, HT1080 IDH1KD tx 1% and TDP1 cell CPT 15µM*.
CN(C)S(=O)(=O)c1cccc(NC(=O)CN2C(=O)NC3(CCc4ccccc4C3)C2=O)c1 (configuration not stated) was read as TDP1 cell noCPT -26%, KB-V1 cytotox inactive, HT1080NT lethal 16%, KB-3-1 cytotox inactive, HT1080 IDH1KD tx 3% and TDP1 cell CPT -22%.
For COc1ccc(C(=O)NC(=S)Nc2cccc(S(=O)(=O)N3CCOCC3)c2)cc1 the results were TDP1 cell noCPT 7.3µM*, KB-V1 cytotox 5.2µM*, HT1080NT lethal 15µM*, KB-3-1 cytotox 5.8µM*, HT1080 IDH1KD tx 13µM* and TDP1 cell CPT 5.8µM*.

Source: PubChem BioAssay (National Center for Advancing Translational Sciences (NCATS))
